# IL-1B inflam inh = inhibitors of inflammasome signaling (IL-1 beta secretion) | THP-1 LPS/ATP IL-1B secretion, AlphaLISA, 16 h; stronger effect = lower value | activity change, % at 57.5 µM | hit rate 4.7% among 360,000; in the data active = activity change below about -50%; inconclusive = mostly about -30% to -49%
#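 Secreted IL-1B measured by AlphaLISA bead assay after 16 h compound exposure of THP-1 cells; compounds (final up to 57.5 uM) added 1 h before LPS (250 ng/mL) and ATP (1.25 mM) stimulation; lower signal means less secretion.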
# TDP1 cell CPT = DT40-hTDP1 cell growth loss with CPT. chicken DT40 Tdp1-/-;hTDP1 cells + 20 nM CPT, ATP luminescence, 48 h. Potency, µM (doses to about 46.2 µM), for the others: at the top dose activity change, negative = growth inhibition, most hits filed as inhibitors. hit rate 12% among 420,000. AID 686979; also: potency is read from the fitted curve at half-maximal effect; nearly all actives have a fitted effect of over 55% in size
#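 Cell growth measured by CellTiter-Glo luminescence after a minimum 48 h, 37 C compound exposure with 20 nM CPT in Tdp1-knockout DT40 cells stably expressing hTDP1, seeded 400/well; qHTS titration format.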
# HT1080-NT tox = kills 2HG-producing HT-1080-NT fibrosarcoma cells | HT-1080-NT fibrosarcoma viability, CellTiter-Glo ATP luminescence, 48 h | Potency, µM (top dose mostly 46.1 µM), for inactives: at the highest dose activity, negative = less viability, most hits filed as cytotoxic | hit rate 1.6% among 360,000 | AID 686970;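 also: NT is the 2HG producing partner of a matched IDH1 knockdown line; potency is read from the fitted curve at half-maximal effect; 0% = DMSO-treated cells and -100% = media-only wells without cells; nearly all actives have a fitted effect of over 55% in size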
#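 Fibrosarcoma NT cells, 750 per well in 5% FBS RPMI, were exposed to compound for 48 hours. Viability: CellTiter-Glo luminescence.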
# TDP1 cell noCPT = qHTS for Inhibitors of human tyrosyl-DNA phosphodiesterase 1 (TDP1): qHTS in cells in absence of CPT. DT40 Tdp1-/- hTDP1 cells, no CPT, ATP luminescence, 48 h. Potency, µM (doses to about 46.2 µM), without a hit: at the top dose activity change, negative = growth inhibition, usual class: inhibitors. hit rate 15% among 420,000. AID 686978, 2013; also: potency is read from the fitted curve at half-maximal effect; nearly all actives have a fitted effect of over 55% in size
#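 No-CPT arm: Tdp1-/-;hTDP1 DT40 cells (400/well) plus compounds, incubated ≥48 hr at 37 °C. Readout CellTiter-Glo luminescence.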
# HT1080 IDH1KD tx = toxicity to HT-1080 IDH1 knockdown cells (counter line); HT-1080 IDH1 knockdown viability, ATP luminescence, 48 h; Potency, µM (series often up to 46.1 µM), inactives show top-dose activity, negative = toxicity, actives largely listed as cytotoxic; hit rate 2% among 360,000; AID 686971;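 also: potency is read from the fitted curve at half-maximal effect; 0% = DMSO wells and -100% = cell-free medium wells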
#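 Cytotoxicity counter-line: IDH1KD HT-1080, 48 h, CellTiter-Glo. Curves classed by r2, magnitude and activity.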
# * = called active by the depositor; ? = inconclusive; . = no result shown; [ ] = dose if it differs, or a comment. Most compounds without a hit are left out; they make up all but 19% or so of the library. Unless noted, calls follow the shape of the dose curve; as a rule, active = well fitted curve in the direction sought with a large enough effect; inconclusive = small, poorly fitted or top-dose-only effect, or another doubt; inactive = no such curve, though single readings can be large; an effect the other way counts as inactive or inconclusive. Unless noted, % is scaled to controls: 0 for no effect and ±100 for the full control effect.
SMILES,IL-1B inflam inh,TDP1 cell CPT,HT1080-NT tox,TDP1 cell noCPT,HT1080 IDH1KD tx
O=C(CSc1nncc(=O)[nH]1)NCc1ccccc1,5.7,20.6µM*,24.8%,?,?
COc1cc(NS(C)(=O)=O)c(OC)cc1NC(=O)c1cccc(F)c1,12.0,5.5%,-5.1%,0.8%,-3.5%
COc1ccc2nc(COC(=O)c3cccs3)c(C(C)=O)[n+]([O-])c2c1,70.1,-8.3%,-1.2%,-3.2%,7.9%
COc1cccc(C2=NOC(C(=O)NCc3ccco3)C2)c1 (stereo not drawn),2.3,9.2µM*,?,13µM*,?
COc1ccccc1C(CCNCc1ccccc1)c1ccc(OC(C)C)cc1 (stereo not drawn),-88.6*,16.4µM*,?,20.6µM*,?
Clc1ccc(CSc2ccc(-c3cccs3)nn2)cc1,.,-0.5%,.,-1.4%,.
CC(C)n1c(=O)c2ccccc2n1C(=O)c1ccccc1,0.0,?,-1.8%,?,9.6%
COCCn1c(C)cc(C(=O)COC(=O)c2n[nH]c3ccccc23)c1C,-4.2,-29.4%,-10.2%,23.1µM*,-14.7%
COc1ccccc1-c1oc2ccccc2c1C#CCCO,-24.2,-16.3%,6.9%,?,9.0%
N=C(N)SCc1nc2ccccc2c(=O)n1-c1ccccc1,?,?,11.7%,18.4µM*,17.1%
NC1=NC(=O)/C(=C\c2cccnc2)S1,-11.2,?,7.3%,-23.8%,-0.6%
O=C(CSc1ncccc1C(=O)Oc1ccccc1Cl)Nc1ccc(C(F)(F)F)cc1Cl,.,?,.,23.1µM*,.
COc1cccc(NC2=C(C#N)C(=O)NC(c3cccc(OC)c3O)S2)c1 (stereo not drawn),0.0,-22.0%,10.8%,-10.5%,2.3%
Clc1ccc(N2CCN(Cc3nnc(-c4ccc5c(c4)OCO5)o3)CC2)cc1,.,?,.,18.4µM*,.
CC1CN(C(=O)Nc2ccc(C(=O)NCc3cccc(F)c3)cc2)c2ccccc2S1 (stereo not drawn),.,?,.,18.4µM*,.
Cc1cc(C)cc(NC(=O)Nc2ccc(N3CCCCC3)cc2)c1,-6.9,?,?,?,?
CCCn1c(C)cc(C(=O)COC(=O)c2ccc[nH]c2=O)c1C,-10.4,-25.8%,0.5%,?,0.4%
O=C(O)c1cc(N2N=C(C(F)(F)F)/C(=C/C=C/c3ccco3)C2=O)ccc1Cl,16.5,?,-4.2%,18.4µM*,-0.8%
COc1cc(/C=C2\SC(N)=NC2=O)ccc1OCC(=O)Nc1ccc(C)cc1,-102.8*,1.46µM*,1.8%,1.46µM*,-0.3%
CCCCc1nc(N2CCOCC2)c(C#N)c2c1COC(C)(C)C2,-11.9,?,2.4%,?,-4.6%
CCN1C(=O)[C@H]2[C@@H](c3ccc(C(F)(F)F)cc3)N[C@]3(CCCN(Cc4ccccc4)C3=O)[C@H]2C1=O,-20.1,20.6µM*,-9.5%,16.4µM*,-3.2%
COc1cc(-c2c(OC)cccc2OC)cc2c1OCCN(Cc1cn[nH]c1-c1ccc(Cl)cc1)C2,.,-2.1%,.,-24.5%,.
COc1ccc(OC)c(CNC(=O)c2cc(=O)[nH]c3ccc(S(=O)(=O)N4CCCCC4C)cc23)c1 (stereo not drawn),.,?,.,16.4µM*,.
COc1ccccc1-c1oc2ccccc2c1C#CC1(O)CCCCC1,-29.0,-1.8%,?,?,?
CC(C)N(C(C)C)S(=O)(=O)c1ccc(NN)nc1,93.7,?,?,?,?
SMILES,IL-1B inflam inh,TDP1 cell CPT,HT1080-NT tox,TDP1 cell noCPT,HT1080 IDH1KD tx
CCCN(CCC)S(=O)(=O)c1ccc2c(c1)CCCN2C(C)=O,24.4,-18.9%,-4.0%,?,-11.2%
Cc1ccc2nc(-c3ccc(-c4cccc(Cl)c4)cc3)c(NCc3ccccc3)n2c1,8.0,?,-1.2%,?,-11.4%
Cc1ccc(NC(=O)CSc2nccn2Cc2ccco2)c(C)c1,-2.7,-27.6%,4.2%,-0.1%,0.4%
O=C(Nc1cccc(S(=O)(=O)Nc2ccc(Cl)cc2)c1)c1ccc(Cl)nc1,-7.7,2.31µM*,?,0.651µM*,?
COc1ccccc1C1CN(CCNC(=O)c2ccccc2Cl)Cc2ccccc2O1 (stereo not drawn),.,23.0%[9.04 µM],.,-6.5%,.
CCOc1ccc2nc(N(CCN(CC)CC)C(=O)/C=C/c3cccs3)sc2c1,-96.7*,?,-27.6%,?,-20.2%
O=c1cc(-c2ccccc2)oc2ccccc12,10.3,?,3.7%,?,1.4%
Cc1ccc(S(=O)(=O)Oc2ccccc2-c2ccccc2)cc1,45.1,16.4µM*,?,13µM*,16.4µM*
Cc1ccsc1C(=O)OCC(=O)NCc1cccs1,21.7,4.6%,9.3%,-20.9%,4.1%
COc1ccc(Cc2nc3ccc(C(=O)N4CCCC4)cc3o2)cc1,42.8,-15.3%,-2.7%,-8.1%,-0.9%
O=c1n(Cc2cccc(F)c2)c2ccccc2c2nc(-c3ccccc3)nn12,.,?,.,18.4µM*,.
COc1ccc(C)cc1NC(=O)c1nn(-c2ccccc2)cc1OC,-87.4*,?,14.6µM*,20.6µM*,14.6µM*
Clc1ccc2nc[nH]c2c1,.,-17.6%,.,-18.3%,.
CC(C)CSc1oc(-c2ccco2)nc1S(=O)(=O)c1ccccc1,?,?,5.2%,25.9µM*,7.5%
CC1(C(=O)NC2CCCCCC2)CCN1C(=O)C1(c2ccccc2)CC1 (stereo not drawn),-2.9,11.6µM*,-9.9%,18.4µM*,-5.0%
Cc1cc(C)nc(SCC(=O)Nc2nc(-c3ccccc3)c(-c3ccccc3)o2)n1,-0.7,?,2.1%,23.1µM*,2.1%

# Screening results: PubChem BioAssay, National Center for Advancing Translational Sciences (NCATS)
